# Source: PubChem BioAssay (NCI)
# Several values for one entry are separate records, joined by “and”; a condition that tells them apart may be missing. Equal entries are not always repeated. Compounds without any hit were thinned out: in the full panel of roughly 83,000, 20% have a hit.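 Note: values are percent growth. 100 is the growth of untreated cells, values between 100 and 0 indicate rising inhibition; between -100 and 0 indicates cell death.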 Unmarked numbers belong to inactive results. Activity calls are given as the source filed them. The calls were made as follows: active = growth percent below 10; inactive = the rest.
# System: HL-60(TB) leukemia
# Test: NCI-60 one-dose screen, 48 h (100 = growth as untreated, 0 = no growth, -100 = all killed)
# Settings: 10 µM unless noted
row,Structure (SMILES),growth
1,Brc1c(-c2ccncc2)nc2n1CCS2,44.4%
2,Cc1ccc(Cl)cc1NC(=O)N(C)CCO,92%
3,COc1ccc2c(CCC(c3ccccc3)c3ccccc3)c3[n+](cc2c1OC)CCc1cc2c(cc1-3)OCO2,-40.6% (active)
4,COc1ccc(-c2cc3ccc(N(C)C)cc3nc2N)c(F)c1,-15.4% (active)
5,Cc1sc2nc(NCCc3c[nH]c4ccc(Cl)cc34)[nH]c(=O)c2c1C,7.05% (active)
6,CCOC(=O)c1c2c(n3cccc(F)c13)C(=O)c1ncccc1C2=O,-25.8% (active)
7,Clc1ccc(C2=NN(c3ccccc3)[C@H](c3cn(-c4ccccc4)nc3-c3ccccc3)C2)cc1,116%
8,O=C(Nc1ccc(I)cc1F)c1cc(Cl)ccc1O,-44.3% (active)
9,O=C(NC(=O)c1ccc(F)c(Cl)c1)NC1CC1,88.3% and 89%
10,CCCCCCCCCCCCCCCCCCOc1ccccc1CC(=O)NCC[N+]1(C)CCCC1,39.7%
11,O=C(O)/C(=C\c1ccc(Cl)cc1)c1ccc(Cl)cc1,53.3%
12,COc1ccc(C/C(C)=C(/c2ccc(OCCN3CCCCC3)cc2)c2ccc(OC(=O)NCc3ccccc3)cc2)cc1,-75.1% (active)
13,C=CCn1c(SCC(=O)Nc2ccc(C(=O)/C=C/c3cc(OC)c(OC)c(OC)c3)cc2)nnc1-c1cc(-c2ccc(S(C)(=O)=O)cc2)nc2ccccc12,69.8%
14,O=C1Nc2c(ccc(Cl)c2Cl)/C1=C/c1ccc(F)cc1,71.4%
15,N#Cc1c(N)nc2c(C#N)c(NC(=O)c3ccccc3)nn2c1-c1ccccc1,93%
16,Nc1ccc(-c2cc3c(Nc4ccc(OCc5cccc(F)c5)c(Cl)c4)ncnc3s2)cc1,48.3%
17,COc1cc(C)c(Cl)cc1C1=NN(c2ccc(S(N)(=O)=O)cc2)C(/C=C/c2ccccc2)C1 (stereo not given),63.6%
18,Cn1ccc(Cc2cnc(N)s2)n1,94.2%
19,O=C1C(Cl)=C(Nc2ccc(O)cc2)C(=O)N1Cc1ccc(Cl)cc1,32.8%
20,CCOc1ccc(C(=O)Cc2ccccc2)cc1,97.4%

row,Structure (SMILES),growth
1,Cc1ccc(NC(=O)N[C@@H](Cc2cc(F)cc(F)c2)C(=O)N[C@@H]2C(=O)N3CCC[C@H]3C(=O)N3CCOC[C@H]3C(=O)N[C@@H](C)C(=O)N3C[C@H](C)C[C@H]3C(=O)O[C@H]2C)cc1,14.5%
2,C=C(C)[C@@H]1CC[C@]2(C(=O)O)CC[C@]3(C)[C@H](CC[C@@H]4[C@@]5(C)C/C(=C/c6ccc(OC)cc6)C(=O)C(C)(C)[C@@H]5CC[C@]43C)[C@@H]12,2.12% (active)
3,Nc1ccc(S(=O)(=O)Nc2ncccn2)cc1,105%
4,CCCCCCC(C)CC1=C(O)c2ccccc2C(=O)C1=O (stereo not given),37.5%
5,CNC(=O)Cc1nc(-c2cccc(NS(=O)(=O)c3c(F)cccc3F)c2F)c(-c2ccnc(Nc3ccccc3)n2)s1,57.8%
6,CCCCNCCC(O)c1cc2ccc(C(F)(F)F)cc2c2cc(C(F)(F)F)ccc12 (stereo not given),-62.1% (active)
7,COc1cc(/C=C/C(=O)c2c(C)n([O-])c3ccccc3[n+]2=O)cc(OC)c1OC,-10.8% (active)
8,O=C(N/N=C/c1ccc2c(c1)OCO2)c1ccncc1,115% and 225%
9,COc1ccc(/C=C/C(=O)Nc2ncnc3nc[nH]c23)cc1,78.8%
10,Cc1ccc2cccc([N+](=O)[O-])c2n1,93.2% and 94.6%
11,O=C1/C(=C\c2cn(-c3ccccc3)nc2-c2ccc(-c3cccs3)cc2)CCc2ccccc21,50.2%
12,O=[N+]([O-])C1C(c2ccccc2)C12c1ccccc1-c1ccccc12 (stereo not given),-30.6% (active)
13,COc1cc(-c2nc3cc(Cl)c(Cl)cc3[nH]2)ccc1OCC(=O)NN,82%
14,Cc1ccc(S(=O)(=O)Nc2ccc(Cl)cc2)cc1,119%
15,CCN1CCN(CCNc2nccc(-c3c(-c4cccc(O)c4)nc4sccn34)n2)S1(=O)=O,64% and 91.9%
16,CC[N+](CC)(CC(=O)Nc1c(C)cccc1C)Cc1ccccc1,79.6% and 94.7%
17,CC1(CO)CCCC12OCCO2 (stereo not given),105%
18,O=C(O)c1ccc(-n2cc(CNc3ccc(Oc4ccccc4)cc3)c(-c3ccccc3)n2)cc1,92.5%
19,COc1cc(/C=C2\Oc3cc(OCCCN4CCCC4)ccc3C2=O)cc(OC)c1,72.5%
20,COc1cccc(Nc2nc(NCCO)c3ccccc3n2)c1,61.4%
